Cruzain noTriton: qHTS Assay for Promiscuous and Specific Inhibitors of Cruzain (without detergent). Cruzipain (Trypanosoma cruzi), P25779. purified cruzain, Z-FR-AMC fluorescence, no detergent. Potency, µM, for inactives: max response, negative = inhibition, actives largely listed as inhibitors. actives 2.3% (n = 200,000);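 also: plate controls were enzyme without inhibitor for no effect and buffer without enzyme for full effect; nearly all actives have a fitted effect of over 40% in size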
Target sequence (P25779 123-467 limits assumed): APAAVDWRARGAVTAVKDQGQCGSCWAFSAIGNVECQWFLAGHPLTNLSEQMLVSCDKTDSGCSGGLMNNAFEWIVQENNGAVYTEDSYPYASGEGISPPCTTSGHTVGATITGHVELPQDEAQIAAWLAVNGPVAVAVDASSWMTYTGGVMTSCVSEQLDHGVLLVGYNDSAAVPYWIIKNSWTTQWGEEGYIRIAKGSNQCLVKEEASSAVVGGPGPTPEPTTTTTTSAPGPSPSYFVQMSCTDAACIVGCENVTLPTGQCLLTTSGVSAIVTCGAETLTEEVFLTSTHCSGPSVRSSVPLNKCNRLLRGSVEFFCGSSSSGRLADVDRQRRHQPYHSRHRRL
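Purified cruzain at 1.5 nM, pre-incubated 15 min with compound at room temperature in 100 mM sodium acetate pH 5.5, 5 mM DTT, 0.00005% Triton X-100. Reaction started with 2 uM Z-FR-AMC; AMC fluorescence increase over 60 s gives rate.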
Cruzain inh Det: qHTS Assay for Promiscuous and Specific Inhibitors of Cruzain (with detergent); actives 0.43% (n = 200,000); Potency, µM, inactives show max response, negative = inhibition, actives largely listed as inhibitors; purified cruzain, Z-FR-AMC fluorescence, 0.01% Triton; AID 1478, 2009; Cruzipain (Trypanosoma cruzi), P25779;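 also: plate controls were neutral wells for no effect and buffer without enzyme for full effect; nearly all actives have a fitted effect of over 40% in size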
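Cruzain (1.5 nM) preincubated 15 min at RT with compound in 100 mM sodium acetate pH 5.5, 5 mM DTT, 0.01% Triton X-100. Reaction started with 2 uM Z-FR-AMC; AMC fluorescence (ex 360/em 450 nm) change over 60 s gave rate.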
Active calls of the source: *; ? = inconclusive. Rows were chosen to be rich in hits. Some 2.5% of all compounds tested hit in one or more screens of this group. Calls follow the shape of the dose curve; as a rule, active = well fitted curve in the direction sought with a large enough effect; inconclusive = small, poorly fitted or top-dose-only effect, or another doubt; inactive = no such curve, though single readings can be large; an effect the other way counts as inactive or inconclusive. Potency is read from the fitted curve at half-maximal effect.

SMILES	Cruzain noTriton	Cruzain inh Det
O=c1c(O)c(-c2ccccc2)oc2cc(O)cc(O)c12	-1%	-1%
O=C(Nc1ccccc1F)c1oc2ccccc2c1NC(=O)C12CC3CC(CC(C3)C1)C2	-1%	-2%
CC(C)NC(=O)CSc1nc(-c2cccs2)cc(-c2ccccc2)c1C#N	20µM*	-7%
Cc1nc(SCC(=O)Nc2ccc3c(c2)OCO3)c(C#N)c2c1CCCC2	-9%	-1%
CCOc1cccc(-c2nnc3sc(-c4cc(OC)c(OC)cc4OC)nn23)c1	0%	-4%
CCCCN1C(=O)C(O)(CC(=O)c2ccc(C(C)(C)C)cc2)c2ccccc21 (stereo not given)	?	-12%
COc1ccccc1NS(=O)(=O)c1ccc(N/N=C(\C)C(C)C)c([N+](=O)[O-])c1	-2%	-5%
O=C(NCc1ccccc1)C(=O)Nc1c2c(nn1-c1ccc(F)cc1)CSC2	20µM*	-1%
O=C(O)CCC/C=C\CC1C2CCC(O2)C1CNNC(=O)Nc1ccccc1 (stereo not given)	4%	4%
CCn1nc(-c2cccs2)nc2c(=O)n(C)c(=O)nc1-2	2µM*	2.2µM*
O=C(O)c1cc(NS(=O)(=O)c2ccc(N3CCOCC3)c([N+](=O)[O-])c2)cc(C(=O)O)c1	-6%	-4%
Cc1cc(C)c(NC(=O)CN(C)S(=O)(=O)c2ccc3c(c2)c(=O)n(C)c(=O)n3C)c(C)c1	-10%	4%
Cc1cccc(NC(=O)CSc2nc3c(oc4ccccc43)c(=O)n2C(C)C)c1	-25%	-4%
Cc1ccc(C)c(NC(=O)Cn2c(=O)n(Cc3ccc4c(c3)OCO4)c(=O)c3ccc(C(=O)NC4CCCCC4)cc32)c1	-11%	0%
COc1cccc(NC(=O)Cn2c(=O)n(-c3ccccc3)c(=O)c3c4c(sc32)CCCC4)c1	1%	-1%
CC1CCN(CC[S-])CC1.O.O.[Cl][Pt]	-6%	4%
Cc1ccccc1CN1c2ccccc2-c2nc(SCC(=O)Nc3cc(F)ccc3F)ncc2S1(=O)=O	-2%	1%
CN1CCN(S(=O)(=O)c2cccc(C(=O)Nc3nc(-c4ccccc4)cs3)c2)CC1	-6%	-11%
CCc1ccc2occ(CC(=O)Nc3c(C(=O)Nc4ccc(C)cc4)oc4ccccc34)c2c1	-13%	0%
COc1ccc(-n2cc(-c3ccccc3)c3c(NCCc4ccc(OC)c(OC)c4)ncnc32)cc1	?	-2%
CCCCC(=O)Nc1ccc(C(=O)Nc2ccc(OC)cc2[N+](=O)[O-])cc1	16µM*	2%
O=C(COc1ccc(Cl)cc1)NCC(c1ccco1)S(=O)(=O)c1ccc(Cl)cc1 (stereo not given)	-10%	-7%
CCCCCN1C(C(=O)c2ccccc2)=C(NC(=O)c2ccccc2Cl)c2ccccc2S1(=O)=O	10µM*	-5%
CCCC(=O)Nc1ccc(Nc2ccccc2)cc1	13%	-4%
COc1cc(NC(=O)CC(c2cccs2)N2Cc3ccccc3C2=O)cc(OC)c1OC (stereo not given)	22%	-3%
SMILES	Cruzain noTriton	Cruzain inh Det
Cc1c(/C=N/NC(=O)c2ccc(O)cc2)c2ccccn2c1C(=O)c1ccc(F)cc1	?	-3%
CNc1oc(/C=C/c2ccccc2)nc1C#N	?	25µM*
COc1cccc(-c2nc3ccccc3c(=O)o2)c1	-9%	1%
CCC(Sc1nc2nccnc2c(=O)n1Cc1ccc(C)cc1)C(=O)NC1CCCCC1 (stereo not given)	7%	0%
COc1ccc(C(=O)c2cnc3ccc(C)cc3c2S(=O)(=O)c2ccccc2)cc1	?	-4%
COc1cccc2sc(Nc3nnc(-c4ccccc4Cl)o3)nc12	?	1%
Cc1c(NC(=O)c2ccc(Cl)cc2)cc(C(C)C)c(O)c1S(=O)(=O)c1ccccc1	?	-2%
COc1ccc(-c2nc3nc(C)cc(Nc4cccc(C(F)(F)F)c4)n3n2)cc1	25µM*	-1%
COc1ccccc1N1CCN(S(=O)(=O)c2ccc(F)c(C(=O)Nc3ccc(Cl)cc3C(F)(F)F)c2)CC1	?	0%
COc1ccc(OC)c(-c2csc(NC(=O)C3c4ccccc4Oc4ccccc43)n2)c1	20µM*	1%
Cc1cccc(OCC(=O)NCCc2nc3ccccc3[nH]2)c1C	3%	4µM*
COc1ccc(Nc2nnc(SC(C(=O)Nc3ccc(OC)c(Cl)c3)c3ccccc3)s2)cc1 (stereo not given)	6.3µM*	-1%
O=C(Nc1ccccc1N1CCN(c2ccc(F)cc2)CC1)C12CC3CC(CC(C3)C1)C2	25µM*	-3%
Cc1sc(N/N=C/C=C/c2ccccc2)nc1-c1ccccc1	7.9µM*	0%
COCCn1c(C)cc(C2=NNC(=Nc3ccc(OC)cc3)SC2)c1C	1%	-1%
CCN(CC)S(=O)(=O)c1cccc(C(=O)OCC(=O)Nc2ccc3c(c2)c2ccccc2n3CC)c1	7.9µM*	-4%
CCn1c2ccccc2c2cc(NC(=O)CSc3nnc(-c4cccc(F)c4)o3)ccc21	?	-10%
COc1ccc(/C=N\NC(=O)COc2ccc(C(C)(C)C)cc2)cc1Cn1nc(C)cc1C	25µM*	5%
COc1cc2c(-c3ccc(C)cc3)nc3c(c(C)nn3-c3ccccc3)c2cc1OC	-14%	0%
N#Cc1c(NC(=S)NC(=O)c2ccccc2)sc2c1CCC2	-7%	-7%
Cc1ccc(NC(=O)c2oc3ccccc3c2NC(=O)c2cc3ccccc3o2)cc1	?	0%
CCNc1ncc2nc(-c3cccs3)c(=O)n(-c3ccc(OC)cc3)c2n1	-4%	1%
O=C(Nc1ccccc1)c1ccc(-c2ccc(Br)cc2)o1	-7%	-8%
O=C(CCCc1nc(-c2ccco2)no1)Nc1ccccc1[N+](=O)[O-]	-2%	-5%
Cc1ccc(NC(=O)N(Cc2cccs2)Cc2cc3cc4c(cc3[nH]c2=O)OCO4)cc1	?	0%
SMILES	Cruzain noTriton	Cruzain inh Det
NCCC[C@@H](CC(=O)N[C@@H]1CCNC[C@H]1C(=O)N[C@H](CC(=O)N[C@@H](CCC(=O)O)CC(=O)O)Cc1c[nH]c2ccccc12)NC(=O)C[C@H](Cc1ccccc1)NC(=O)[C@@H]1CNCC[C@H]1N	-5%	-2%
CSc1ccc(C(=O)Nc2ccc(-c3nc4ccccc4s3)c(O)c2)cc1	2%	1%
Cc1ccc(C(C)C)c(OCCCn2c(=O)oc3ccccc32)c1	-17%	-7%
CCc1ccc(-n2c(SCc3cccc(F)c3)nc3[nH]ncc3c2=O)cc1	8%	-11%
O=C(CNC(=O)c1ccccc1)OCc1nc2ccccc2s1	13µM*	25µM*
Cc1nc(C)c(CCNC(=O)c2ccc(C(F)(F)F)cc2)s1	1%	-13%
Nc1c2c(nc3sc4c(c13)CCCC4)CCCCCC2	25µM*	-17%
O=C(CN1CCOCC1)N/N=C/c1cc2ccccc2nc1Cl	-6%	-6%
Cc1ccc(C(=O)COC(=O)CNC(=O)c2ccc(N3C(=O)c4ccccc4C3=O)cc2)cc1C	-7%	-2%
C=CCn1c(=NC(=O)c2sc3ccccc3c2Cl)sc2cc(S(N)(=O)=O)ccc21	20µM*	-26%
COc1ccc(-c2nn(-c3cccc(F)c3)c3c2cnc2cc(OC)c(OC)cc23)cc1	0%	2%
CCOC(=O)c1c(NC(=O)COc2ccccc2Br)sc2c1CCCCC2	2%	-6%
CCCCC(=O)Nc1ccc(OCc2cc(=O)n3c(C)csc3n2)cc1	2%	0%
Cc1ccc2occ(CC(=O)Nc3c(C(=O)Nc4ccc(Cl)cc4)oc4ccccc34)c2c1	10µM*	-2%
O=C(Nc1nc2c(Cl)cccc2s1)c1ccc(Br)o1	15%	7%
